Results published in PubChem BioAssay AID540333 (Southern Research Specialized Biocontainment Screening …, 2011).
About 320 (3.2%) of roughly 10,000 compounds were called active. Only a selection was taken, and actives are over-represented in it overall. Unmarked numbers belong to inactive results. No stated cut-off is given here; in the data, active means CPE inhibition mostly above about 9.1% (no sharp cut-off); inactive means mostly below about 7.2%.

Assay: Dengue virus cytopathic effect inhibitors, cell-based, CPE readout, HTS (AID 540333)
Settings: Dengue virus CPE inhibition in host cells, at 20 µM; active compounds read high

| Structure (SMILES) | CPE inhibition |
| --- | --- |
| Cc1ccc(NC(=S)N2CCN(C)CC2)c(C)c1 | 0.8% |
| Cc1ccc(NS(=O)(=O)c2ccc(OCC(=O)NCc3ccncc3)cc2)cc1 | 0.315% |
| O=C(/C=C/c1ccc(Cl)cc1Cl)N(Cc1ccccc1)C1CCS(=O)(=O)C1 (stereo unspecified) | 38.5% (active) |
| CCn1nc(C(=O)Nc2nc3ccccc3[nH]2)c2ccccc2c1=O | 0.06% |
| Cc1ccc(S(=O)(=O)N2CCCCC2)cc1C(=O)OCC(=O)NC(=O)NC12CC3CC(CC(C3)C1)C2 | 0.11% |
| COc1ccc(CN2C[C@H](Cc3ccccc3)[C@@H](CC(=O)Nc3ccccc3)C2=O)cc1 | 13.5% (active) |
| Cc1cnc(C(=O)OCC(=O)Nc2cccc(S(=O)(=O)N3CCCCC3)c2)cn1 | inactive |
| Cc1ccc(NC(=O)CSc2nnc(CNC(=O)C34CC5CC(CC(C5)C3)C4)n2-c2ccc(F)cc2)cc1 | 5.74% |
| O=C1[C@H]2[C@@H](c3ccc(F)cc3)N3C(=O)N(c4ccc(Br)cc4)C(=O)[C@@]3(Cc3ccc(Cl)cc3)[C@H]2C(=O)N1C1CCCCC1 | 46% (active) |
| CCN(C(=O)COC(=O)/C=C/c1ccc(O)c(OC)c1)C1CCS(=O)(=O)C1 (stereo unspecified) | 0.935% |
| CCOC(=O)/C(N=Nc1sc(C(=O)OC)c(C)c1C(=O)OCC)=C(\O)CCl | 0.165% |
| O=C(COC(=O)CC(c1ccccc1)c1ccccc1)Nc1cccc(F)c1 | inactive |
| CCOC(=O)CCCNC(=O)COC(=O)[C@@H]1CCCN1S(=O)(=O)c1ccc(Cl)cc1 | inactive |
| CC(C)NC(=S)NC(=O)c1ccc(-c2ccccc2)cc1 | 0.805% |
| O=C(CCl)N(c1ccccc1)C1CCS(=O)(=O)C1 (stereo unspecified) | inactive |
| O=C(CN1C2=NCCCN2c2ccccc21)c1cccc(Br)c1 | 4% |
| O=C(COC(=O)c1cc(-c2ccccc2Cl)nc2ccccc12)Nc1ncc(C(F)(F)F)cc1Cl | inactive |
| COc1ccc(C)cc1NC(=O)C(OC(=O)c1cc(C)oc1C)c1ccccc1 (stereo unspecified) | 1.23% |
| CCOc1ccccc1NC(=S)N(Cc1cc2ccc(C)cc2[nH]c1=O)CC1CCCN1CC (stereo unspecified) | inactive |
| CN(c1cccc(NC(=O)CN(c2ccc(Cl)c(Cl)c2)S(=O)(=O)c2ccccc2)c1)S(C)(=O)=O | 5.86% |
| CC1CCCCN1CC(=O)Nc1ccccc1Sc1ccccc1 (stereo unspecified) | 18.4% (active) |
| COc1cc(CN(C2CCCCC2C)S(=O)(=O)c2ccc(S(=O)(=O)NC3CC3)cc2)cc(OC)c1OC (stereo unspecified) | 19.9% (active) |
| O=S(=O)(NC1CCCCC1Oc1ccccc1)c1ccccc1 (stereo unspecified) | 3.28% |

| Structure (SMILES) | CPE inhibition |
| --- | --- |
| COc1ccc(/C=C/c2nnc(NC(=O)CSc3ccc(Cl)cc3)s2)cc1 | 12.2% (active) |
| CC(Sc1nc(N)c2c3c(sc2n1)CSC(C)(C)C3)C(=O)Nc1ccccc1 (stereo unspecified) | 6.62% |
| O=C1N(c2cccc(Cl)c2)C(c2ccc(Cl)cc2)N2CCCN12 (stereo unspecified) | 4.13% |
| Cc1ccc(S(=O)(=O)c2cc(OC(=O)c3ccco3)ccc2OC(=O)c2ccco2)cc1 | 0.235% |
| CC(=O)c1c(C)[nH]c(C(=O)Nc2nc(-c3ccc(Cl)cc3)cs2)c1C | 26.9% (active) |
| CCn1c(SCc2nc3scc(-c4ccccc4)c3c(=O)[nH]2)nnc1-c1cccs1 | inactive |
| COc1ccc(C(=O)NCc2nnc(SCC(=O)N3CCc4ccccc43)n2Cc2ccccc2)cc1 | inactive |
| CCC1Nc2ncnc(N3CCOCC3)c2N(Cc2ccc(Cl)cc2)C1=O (stereo unspecified) | 0.26% |
| COc1ccc(C(=O)NC(=S)N(CCC(C)C)c2c(N)n(Cc3ccccc3)c(=O)[nH]c2=O)cc1 | 0.675% |
| Cn1cc([N+](=O)[O-])c(C(=O)N/N=C/c2ccc([N+](=O)[O-])cc2)n1 | 0.11% |
| C/C(=N\NC(=O)CN(c1ccccc1Br)S(C)(=O)=O)c1ccc2c(c1)OCCO2 | 0.855% |
| CCCCNc1c(-c2cccc(SC(C)CC)c2)nc2ccc(Cl)cn12 (stereo unspecified) | 1.45% |
| COc1ccc(CCC(=O)OCC(=O)Nc2ccc(C)c(S(=O)(=O)N(C)C)c2)cc1 | 0.745% |
| COCCNC(=O)CCCC(=O)NCCOC | inactive |
| Cc1ccc(C(O)(C(=O)NNc2ccc3ccccc3n2)c2ccc(C)cc2)cc1 | inactive |
| COc1ccc(CN2C(=O)C(Cc3ccccc3)Nc3ncnc(N4CCCCC4)c32)cc1 (stereo unspecified) | 2.1% |
| CC(C)(C)[C@H]1C=C(C(=O)NCc2ccccc2)O[C@@H](OCCCCO)C1 | 0.655% |
| Cc1c(Cl)cccc1NC(=S)NCc1cccn1C | 0.255% |
| O=C(NC(=S)Nc1nc2c(s1)CCCC2)c1ccccc1 | 0.705% |
| COC(=O)c1ccc(Oc2c(Cl)cccc2[N+](=O)[O-])cc1 | 0.625% |
| COC(=O)Cc1ccc(NC(=S)NCc2ccc(Cl)cc2)cc1 | inactive |
| Cc1ccc(NC(=O)CSc2ncnc3ccccc23)cc1S(=O)(=O)N1CCCCC1 | 2.42% |
| CCOC(=O)C(C)(C)N(Cc1ccc(C)cc1)S(=O)(=O)c1ccc(Cl)c([N+](=O)[O-])c1 | 7.28% (active) |

| Structure (SMILES) | CPE inhibition |
| --- | --- |
| CCCCNC(=O)CCCCC(=O)N/N=C/c1cccc(Cl)c1 | 0.96% |
| CC(=O)c1ccc(N2Cc3ccccc3/C2=N\C(=O)Nc2ccccc2)cc1 | 1.88% |
| Cc1ccc(NC(=O)CNc2ccc(Cl)c(Cl)c2)cc1S(=O)(=O)N(C)C | 20.7% (active) |
| CCCc1cc(=O)[nH]c(SCC(=O)N2CCN(S(=O)(=O)c3ccc4ccccc4c3)CC2)n1 | inactive |
| Cc1ccc2nc(N3CC(=O)Nc4ccccc43)nc(-c3ccccc3)c2c1 | 1.55% |
| CCCCn1c(O)c(N=NC(=O)c2ccco2)c2ccccc21 | inactive |
| COCCCN(C(=S)Nc1cc(Cl)cc(Cl)c1)C(C)c1ccncc1 (stereo unspecified) | 16.4% (active) |
| CCCSc1nnc(CNC(=O)C23CC4CC(CC(C4)C2)C3)n1Cc1ccccc1 | 7.14% |
| CN(C)c1ccc(N=Nc2ccccc2C(=O)OCC(=O)N2CCCCCC2)cc1 | 1.56% |
| COc1ccc(NS(=O)(=O)c2ccc(C)c(NC(=O)NC3CCCCC3)c2)cc1 | 7.27% (active) |
| O=C(O)CSC(=S)N1CCCCC1 | 0.795% |
| O=C(NCc1ccccc1)c1onc(CSc2ccc(F)c(F)c2)c1C(=O)NCc1ccccc1 | 0.575% |
| CCn1c(-c2c(Cl)c(C)nn2C)n[nH]c1=S | inactive |
| NNC(=O)c1ccc(COc2cccc3ccccc23)cc1 | 0.845% |
| Cc1ccc(-c2cc(C(=O)N/N=C/c3ccco3)n[nH]2)s1 | inactive |
| CCOC(=O)CN1C(=O)S/C(=C/c2ccc3c(c2)n(C)c(=O)n3C)C1=O | 0.01% |
| CCN1C(=O)[C@@H]2[C@@H](c3ccc(SC4CCCCC4)cc3)N3CCC[C@@]3(C(=O)OC)[C@@H]2C1=O | 0.855% |
| O=C(COC(=O)C12CC3CC(CC(C3)C1)C2)Nc1ccc([N+](=O)[O-])cc1Br | inactive |
| N#CC(C#N)=Cc1ccc(-c2ccc(S(=O)(=O)N=C(N)N)cc2)o1 | 0.46% |
| Cn1c(SCC(=O)N2c3ccccc3CCc3ccccc32)nnc1-c1ccc(O)cc1 | inactive |
| CCC(=O)N/N=C(\C)CC(=O)Nc1ccccc1-c1ccccc1 | inactive |
| CCOP(=O)(OCC)C(Nc1ccccc1)c1cc(OC)ccc1OC (stereo unspecified) | inactive |
| CCOC(=O)C1=NNC2(c3ccc(Cl)cc3)C(=O)N(c3ccc(C)cc3)C(=O)C12 (stereo unspecified) | inactive |

| Structure (SMILES) | CPE inhibition |
| --- | --- |
| CN(C)S(=O)(=O)c1cccc(NC(=O)CCSc2ccc(Cl)cc2)c1 | inactive |
| CC1(c2nnc(Cc3ccccc3)o2)CC(c2ccccc2F)=NO1 (stereo unspecified) | inactive |
| COc1cc2c(cc1OC)CN(c1nc(CN3CCOCC3)nc3sc4c(c13)CCC(C)C4)CC2 (stereo unspecified) | inactive |
| O=c1c2ccccc2sc2ccc(Cl)cc12 | 0.48% |
| Cc1cccc(-n2c(Cc3ccccc3)nnc2SCc2ccc([N+](=O)[O-])cc2)c1 | 14.3% (active) |
| CCOC(=O)c1c(C)[nH]c(C2=NNC(=Nc3ccc(OCC)cc3)SC2)c1C | 13.2% (active) |
| O=C(O)CCC(=O)OCc1c(-c2ccccc2)ncc2ccccc12 | 1.18% |
| CCN(CC)c1ccc(/C=N/NC(=O)c2ccco2)cc1 | 1.16% |
| CCOc1cc(/C=C2\NC(=S)N(c3c(C)n(C)n(-c4ccccc4)c3=O)C2=O)ccc1O | 0.065% |
| COC(=O)C(Oc1ccc2c(-c3ccc(OC)cc3)cc(=O)oc2c1)c1ccccc1 (stereo unspecified) | 0.765% |
| CCSc1nc2ccccc2n1C(=O)c1ccc(S(=O)(=O)N2CCCCCC2)cc1 | 0.17% |
| Cc1cccc(CN2CCc3c(OCC(=O)N4CCCc5ccccc54)cccc3C2=O)c1 | 4.05% |
| COc1cccc(NC(=O)CN(C)C(=O)COc2ccc3ccccc3c2)c1 | 0.135% |
| COc1ccc(NC(=O)CC2(Cc3ccccc3)CCOC(C)(C)C2)cc1 (stereo unspecified) | inactive |
| CN(C)c1ccc(P(=O)(Nc2ccccc2)N2CCOCC2)c(NC(=O)c2cccs2)c1 (stereo unspecified) | 2.15% |
| CC(C(=O)NC1CCCc2ccccc21)N1CCN(c2ccc(F)cc2)CC1 (stereo unspecified) | 0.305% |
| COC(=O)c1c(NC(=O)C2C3CCC(O3)C2C(=O)O)sc2c1CCCCCC2 (stereo unspecified) | 0.645% |
| O=C(O)CCCCCn1c(O)c(C=C2N=c3ccccc3=N2)sc1=S | 11.8% (active) |
| CCCn1c(SCC(=O)N2N=C3/C(=C/c4ccc(OC)cc4)CCCC3C2c2ccc(OC)cc2)n[nH]c1=O (stereo unspecified) | 10.2% (active) |
| Cc1ccc(NC(=O)CC(C(=O)O)c2ccccc2)cc1 (stereo unspecified) | inactive |
| Nc1nccnc1C(=O)OCC(=O)Nc1cccc(S(=O)(=O)N2CCCCC2)c1 | inactive |
| COC(=O)c1cc(NC(=S)NCc2ccc(Cl)cc2)cc(C(=O)OC)c1 | 13.6% (active) |
